{"source": "the antibiotic and cytotoxicity screens of Wong et al. (2023)", "note": "Screen size: about 39,000 compounds; about 3,300 (8.5%) were called active. The full list was thinned out, with actives kept by preference."}
{"test_system": "HepG2", "assay": "cytotoxicity call (relative viability < 0.9)", "conditions": "10 µM"}
{"smiles": "C[C@H](CO)N1C[C@H](C)[C@H](CN(C)S(=O)(=O)c2cccs2)Oc2ncc(-c3ccc(F)cc3)cc2C1=O", "cytotoxicity call": "inactive"}
{"smiles": "C[C@H]1CN([C@@H](C)CO)S(=O)(=O)c2ccc(C#CCC3CCCC3)cc2O[C@H]1CN(C)C(=O)c1cnccn1", "cytotoxicity call": "inactive"}
{"smiles": "C[C@H](CO)N1C[C@H](C)[C@H](CN(C)S(=O)(=O)c2ccc(F)cc2)Oc2ccc(NC(=O)CCCN(C)C)cc2C1=O", "cytotoxicity call": "inactive"}
{"smiles": "C[C@H]1CN([C@@H](C)CO)C(=O)Cc2cc(NC(=O)Cc3cn(C)c4ccccc34)ccc2O[C@@H]1CN(C)Cc1ccc(Cl)c(Cl)c1", "cytotoxicity call": "inactive"}
{"smiles": "Cc1noc(C)c1S(=O)(=O)N(C)C[C@@H]1Oc2ccc(NC(=O)CCCN(C)C)cc2C(=O)N([C@@H](C)CO)C[C@@H]1C", "cytotoxicity call": "inactive"}
{"smiles": "NCCc1nc(-c2ccccc2)cs1", "cytotoxicity call": "inactive"}
{"smiles": "CN1C(=O)c2cc(NC(=O)Cc3cccs3)ccc2OC[C@@H]2O[C@H](CC(=O)NCc3ccc(-c4ccccc4)cc3)CC[C@@H]21", "cytotoxicity call": "active"}
{"smiles": "C[C@H](CO)N1C[C@H](C)[C@@H](CN(C)C(=O)Nc2ccc(C(F)(F)F)cc2)Oc2ccc(NC(=O)Nc3ccc(F)cc3)cc2CC1=O", "cytotoxicity call": "active"}
{"smiles": "CCS(=O)(=O)N(C)C[C@H]1OCc2ccccc2-c2c(n(C)c3ccccc23)C(=O)N([C@H](C)CO)C[C@H]1C", "cytotoxicity call": "inactive"}
{"smiles": "c1ccc([C@@H]2CCC[C@H](c3ccccc3)S2)cc1", "cytotoxicity call": "inactive"}
{"smiles": "C[C@@H]1CN([C@H](C)CO)C(=O)c2cc(NS(C)(=O)=O)ccc2O[C@H]1CN(C)Cc1ccc(C(F)(F)F)cc1", "cytotoxicity call": "inactive"}
{"smiles": "O=C(N/N=C/c1ccc(CO)o1)c1ccccn1", "cytotoxicity call": "inactive"}
{"smiles": "CC(C)[Si]1(C(C)C)OCc2cc(-c3ccc(-c4ccc(Cl)c(Cl)c4)o3)nc(-c3ccccc3)c21", "cytotoxicity call": "inactive"}
{"smiles": "CCCCCCCCCCCCCCCC(=O)OC[C@H](NC(=O)C(Cl)Cl)[C@H](O)c1ccc([N+](=O)[O-])cc1", "cytotoxicity call": "inactive"}
{"smiles": "C[C@H]1CCCCO[C@H](CN(C)Cc2ccc(C(=O)O)cc2)[C@@H](C)CN([C@@H](C)CO)C(=O)c2cc(NC(=O)Cc3ccccc3)ccc2O1", "cytotoxicity call": "inactive"}
{"smiles": "Cc1cn(-c2cc(NC(=O)c3ccc(C)c(Nc4nccc(-c5cccnc5)n4)c3)cc(C(F)(F)F)c2)cn1", "cytotoxicity call": "active"}
{"smiles": "CC(=O)Oc1ccccc1C(=O)Nc1ncc([N+](=O)[O-])s1", "cytotoxicity call": "active"}
{"smiles": "CN1C(=O)c2cc(NC(=O)c3ccc(C(F)(F)F)cc3)ccc2OC[C@@H]2O[C@@H](CC(=O)NC3Cc4ccccc4C3)CC[C@@H]21", "cytotoxicity call": "active"}
{"smiles": "C[C@@H]1CN([C@H](C)CO)C(=O)c2cc(NS(=O)(=O)c3ccccc3)ccc2O[C@@H](C)CCCCO[C@@H]1CN(C)Cc1ccc(Cl)c(Cl)c1", "cytotoxicity call": "active"}
{"smiles": "Cc1ccc(S(=O)(=O)Nc2ccc3c(c2)C(=O)N([C@@H](C)CO)C[C@@H](C)[C@@H](CN(C)C(=O)Nc2ccc(F)cc2)OCCCC[C@@H](C)O3)cc1", "cytotoxicity call": "inactive"}
{"smiles": "O=C(C[C@H]1CC[C@@H]2[C@H](COC[C@H](O)CN2C(=O)c2cccnc2)O1)NCc1ccc(-c2ccccc2)cc1", "cytotoxicity call": "inactive"}
{"smiles": "N#C/C(=N\\O)C(=O)c1ccco1", "cytotoxicity call": "inactive"}
{"smiles": "COc1ccc(S(=O)(=O)N(C)C[C@H]2Oc3ccc(NC(=O)Cc4ccccc4)cc3C(=O)N([C@H](C)CO)C[C@@H]2C)cc1", "cytotoxicity call": "inactive"}
{"smiles": "C[C@H]1CN([C@@H](C)CO)C(=O)c2cc(NS(C)(=O)=O)ccc2O[C@H]1CN(C)Cc1ccc(C(=O)Nc2ccccc2N)cc1", "cytotoxicity call": "inactive"}
{"smiles": "C[C@@H]1CN([C@@H](C)CO)C(=O)c2cc(-c3cccnc3)cnc2O[C@@H]1CN(C)Cc1ccc(Oc2ccccc2)cc1", "cytotoxicity call": "inactive"}
{"smiles": "Cc1ccc(S(=O)(=O)Nc2ccc3c(c2)CC(=O)N([C@@H](C)CO)C[C@H](C)[C@@H](CN(C)S(=O)(=O)c2ccc(F)cc2)O3)cc1", "cytotoxicity call": "inactive"}
{"smiles": "C=CCC[C@H](Cc1ccc(F)cc1)C(=O)O[C@@H](CNC(=O)[C@@H](CC=C)CC(=O)N[C@@H](CO)Cc1ccccc1)c1ccccc1", "cytotoxicity call": "inactive"}
{"smiles": "COc1cc2c(cc1OC)-c1c(oc3c4c(ccc3c1=O)OC(C)(C)C=C4)CO2", "cytotoxicity call": "active"}
{"smiles": "COc1ccc(S(=O)(=O)Nc2ccc3c(c2)C(=O)N([C@@H](C)CO)C[C@@H](C)[C@@H](CN(C)S(=O)(=O)c2ccc(Cl)cc2)OCCCC[C@H](C)O3)cc1", "cytotoxicity call": "inactive"}
{"smiles": "C[C@@H]1CN([C@H](C)CO)S(=O)(=O)c2ccc(/C=C/c3ccccc3)cc2O[C@H]1CN(C)C(=O)Nc1cc(F)ccc1F", "cytotoxicity call": "inactive"}
{"smiles": "CC1(C)C=C(C(=O)N2CCOCC2)C(C)(C)N1", "cytotoxicity call": "inactive"}
{"smiles": "C[C@@H]1CN([C@@H](C)CO)C(=O)c2cc(NC(=O)CCN3CCOCC3)ccc2O[C@@H]1CN(C)C(=O)Nc1ccc2c(c1)OCO2", "cytotoxicity call": "active"}
{"smiles": "C[C@H]1CN([C@@H](C)CO)C(=O)c2cccc(NC(=O)C3CC3)c2O[C@H]1CN(C)S(=O)(=O)c1cn(C)cn1", "cytotoxicity call": "inactive"}
